{
  "source": "PubChem BioAssay (NCATS)",
  "note": "Calls of active or inactive are those of the source. Where a call stands in place of a potency, no number is given. The call rests on the fitted dose curve; in most records, active means well fitted curve in the direction sought with a large enough effect; inconclusive means small, poorly fitted or top-dose-only effect, or effect the other way, or another doubt; inactive means no such curve, though single readings can be large or run the other way.",
  "data": [
    {"assay": "qHTS of Nrf2 Activators: LOPAC Validation (AID 624149)", "settings": "Nrf2/ARE reporter cell assay; series mostly up to 46.1 µM", "description": "Many diseases have some form of oxidative stress injury and ties to inflammation, causing a host of problems for the patient. The antioxidant response element (ARE) plays an important role in alleviating the harmful effects of oxidative stress. The antioxidant response element (ARE) is a transcriptional regulatory element involved in the activation of genes coding for a number of antioxidant proteins and detoxifying enzymes. These enzymes work in concert to protect tissues from oxidative insults and chemical toxicities in human hepatocytes and immune cells. The protective effects of ARE activation are primarily triggered through Nrf2 (NF-E2-related factor) binding to and activating AREs. It is known that Nrf2 controls the production of over 250 antioxidant and detoxification proteins (Hu et al., 2006), thereby protecting tissues by increasing cellular antioxidant content and suppressing inflammatory signaling pathways. The transcription factor Nrf2 is a central link between oxidative chemicals, such as phenolic antioxidants and electrophilic compounds, and the activation of ARE. Nrf2 levels are constitutively low as a consequence of its interaction with Keap1, which targets its degradation (Zipper and Mulcahy, 2002). Electrophiles react with key cysteine residues in Keap1, releasing Nrf2 and allowing its translocation to the nucleus. Once within the nucleus, Nrf2 complexes with coactivators such as p300, and binds to the AREs to induce gene transcription of cytoprotective enzymes, resulting in the prevention of toxicity. Activation of Nrf2 protects tissues by increasing cellular antioxidant content and suppressing inflammatory signaling pathways. Identifying novel and potent Nrf2 activators by using the AREc32 cell line to detect ARE activation by small molecules will lead to the identification and development of probes to study protective pathways in multiple tissues. These specific probes are essential to study the ARE pathway, and eventually to determine whether this pathway does activate genes that could protect against a host of diseases, including cardiovascular diseases, obesity, diabetes, Alzheimer's, and Parkinson's disease.\nThis project's aim is to identify novel and potent Nrf2 activators by using the AREc32 cell line to detect ARE activation by small molecules, which will lead to the identification and development of probes to study the ARE pathway.\nNIH Chemical Genomics Center [NCGC]\nNIH Molecular Libraries Probe Centers Network [MLPCN]\nAssay Submitter (PI): Curtis Klaassen, University of Kansas Medical Center\n5 uL of 1000 cells/well of AREc32_Fluc cells are seeded into 1536-well plate in OPTI-MEM medium with 5% FBS. The plates are incubated overnight at 37 deg C with 5% CO2. Then through pin tool transfer, 23 nL of compounds are added to each well before a 24 hr incubation at 37 deg C with 5% CO2. After the addition of 2.5 uL of Steady-Glo. the plates are kept at RT for 30 min, before they are read on the ViewLux", "values": [
      {"smiles": "NCCCCN=C(N)N", "Potency": "inactive"},
      {"smiles": "NC1(C(=O)O)CC1", "Potency": "inactive"},
      {"smiles": "Cc1cc2c(cc1Cl)N(C(=O)Nc1ccnc3ccccc13)CC2", "Potency": "inactive"},
      {"smiles": "COc1ccc(NC(=O)c2ccc(-c3ccc(-c4noc(C)n4)cc3C)cc2)cc1N1CCN(C)CC1", "Potency": "inactive"},
      {"smiles": "N#CC(C#N)=C(N)/C(C#N)=C/c1ccc(O)cc1", "Potency": "inactive"},
      {"smiles": "CCCCCCCCCCCCCCCCCCOC[C@H](COP(=O)([O-])OCC[N+](C)(C)C)OC", "Potency": "inactive"},
      {"smiles": "CC[C@@H]1Cc2cc(O)ccc2C2=C1c1ccc(O)cc1C[C@H]2CC", "Potency": "inactive"},
      {"smiles": "CCCn1c(=O)c2c(ncn2C)n(CCC)c1=O", "Potency": "inactive"},
      {"smiles": "Cc1nc2n(c(=O)c1CCN1CCC(c3noc4cc(F)ccc34)CC1)CCCC2O", "note": "(stereo not given)", "Potency": "inactive"},
      {"smiles": "C[C@H](O)C(=O)C1=Nc2c(nc(N)[nH]c2=O)NC1", "Potency": "inactive"},
      {"smiles": "N=S(=O)(O)Cc1noc2ccccc12", "Potency": "inactive"},
      {"smiles": "Cc1nc(N=Nc2ccc(C(=O)O)cc2)c(COP(=O)(O)O)c(C=O)c1O", "Potency": "inactive"},
      {"smiles": "N#C/C(=C\\c1ccc(O)c(O)c1)C(=O)NCCc1ccccc1", "Potency": "inactive"},
      {"smiles": "N[C@H]1CONC1=O", "Potency": "inactive"},
      {"smiles": "CCCCCCCC/C=C\\CCCCCCCC(=O)NCCc1ccc(O)c(O)c1", "Potency": "inactive"},
      {"smiles": "CNc1ncnc2c1ncn2[C@H]1C[C@H](OP(=O)(O)O)[C@@H](COP(=O)(O)O)O1", "Potency": "inactive"},
      {"smiles": "O=C(O)/C=C/c1ccc(O)c(O)c1", "Potency": "inactive"},
      {"smiles": "Cn1c(=O)c2c(nc(/C=C/c3cccc(Cl)c3)n2C)n(C)c1=O", "Potency": "inactive"},
      {"smiles": "CC#CCOC(=O)c1c(C)nc2sc3c(c2c1N)CCC(O)C3", "note": "(stereo not given)", "Potency": "inactive"},
      {"smiles": "S=C(S)N1CCCC1", "Potency": "inactive"},
      {"smiles": "NC1CONC1=O", "note": "(stereo not given)", "Potency": "inactive"},
      {"smiles": "Cn1cc(C(=O)OCC2CCN(CCNS(C)(=O)=O)CC2)c2ccccc21", "Potency": "inactive"},
      {"smiles": "COc1cc(/C=C(\\C#N)C(=O)c2ccc(O)c(O)c2)cc(I)c1O", "Potency": "inactive"},
      {"smiles": "Clc1nccc2c1ccc1ccccc12", "Potency": "inactive"},
      {"smiles": "CCCc1c(-c2ccc(O)cc2)nn(-c2ccc(O)cc2)c1-c1ccc(O)cc1", "Potency": "inactive"},
      {"smiles": "[N-]=[N+]=Nc1ccc(C(=O)CSC[C@H](NC(=O)CC[C@H](N)C(=O)O)C(=O)NCC(=O)O)cc1", "Potency": "inactive"},
      {"smiles": "CC(C)NCC(O)COc1ccc(CC(N)=O)cc1", "note": "(stereo not given)", "Potency": "inactive"},
      {"smiles": "CNc1cc(NS(=O)(=O)c2ccc(N)cc2)nc(NC)n1", "Potency": "inactive"},
      {"smiles": "NC1(C(=O)O)CCc2cc(C(=O)O)ccc21", "note": "(stereo not given)", "Potency": "inactive"},
      {"smiles": "O=c1[nH]ccc2c(O)cccc12", "Potency": "inactive"},
      {"smiles": "O=C(O)/C(=C/c1c(C(=O)O)[nH]c2cc(Cl)cc(Cl)c12)c1ccccc1", "Potency": "inactive"},
      {"smiles": "N=C(N)c1ccc(N)cc1", "Potency": "inactive"},
      {"smiles": "O=C(O)c1cccnc1C(=O)O", "Potency": "inactive"},
      {"smiles": "COC(=O)C(N)Cc1ccc(Cl)cc1", "note": "(stereo not given)", "Potency": "inactive"},
      {"smiles": "CC(C)(C)c1ccc(/C=C/C(=O)Nc2ccc3c(c2)OCCO3)cc1", "Potency": "inactive"},
      {"smiles": "N[C@H](C(=O)O)[C@H](Cc1ccccc1)C(=O)O", "Potency": "inactive"},
      {"smiles": "CN[C@H](CC(=O)O)C(=O)O", "Potency": "inactive"},
      {"smiles": "[Li+]", "Potency": "inactive"},
      {"smiles": "CCCC[C@@]1(C2CCCC2)Cc2cc(OCC(=O)O)c(Cl)c(Cl)c2C1=O", "Potency": "inactive"},
      {"smiles": "CC1C(=O)N(C)C(=O)c2nc[nH]c21", "note": "(stereo not given)", "Potency": "inactive"}
    ]}
  ]
}
